KB-V1 cytotox: qHTS assay for MDR1-selective chemotherapeutics: Primary screen using the drug-selected MDR subline cells KB-V1; Potency, µM (highest dose often 46.1 µM), usual class: cytotoxic; AID 1347076, 2019; actives 3.4% (n = 400,000); KB-V1 MDR cells viability, CellTiter-Glo, 72 h; also: nearly all actives have a fitted effect of over 60% in size
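Potencies derive from concentration-effect curves fitted to normalized luminescence (CellTiter-Glo) of KB-V1 cells treated for 72 h at 37 degrees C in phenol-red-free DMEM containing 10% FBS.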
Gal4-VP16 FLuc: VP16 counterscreen qHTS for inhibitors of ROR gamma transcriptional activity. Drosophila S2 Gal4-VP16 UAS-luciferase, luminescence, 20 h. Potency, µM (highest dose often 53.6 µM), actives largely listed as inhibitors. actives 3.5% (n = 310,000). AID 2546, 2010;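 also: Gal4-VP16 expression switched on by copper sulfate through the metallothionein promoter; nearly all actives have a fitted effect of over 50% in size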
KB-3-1 cytotox: qHTS assay for MDR1-selective chemotherapeutics: Primary screen using the parental adenocarcinoma cell KB-3-1; KB-3-1 viability, CellTiter-Glo ATP luminescence, 72 h; AID 1347075, 2019; actives 1.4% (n = 400,000); Potency, µM (highest dose often 46.1 µM), usual class: cytotoxic; also: nearly all actives have a fitted effect of over 60% in size
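Parental KB-3-1 adenocarcinoma cells in phenol-red-free DMEM with 10% FBS were pin-treated with compounds at several concentrations, incubated 72 h at 37 °C, and viability read by CellTiter-Glo luminescence; concentration-effect curves were fitted after normalization.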
SW480 rerep: A quantitative high throughput screen for small molecules that induce DNA re-replication in SW480 colon adenocarcinoma cells | Potency, µM (titrated, usually from 46.1 µM), hits mostly activators | AID 624297, 2012 | SW480 DNA re-replication, Hoechst DNA content imaging, 48 h | actives 1.8% (n = 340,000); also: nearly all actives have a fitted effect of over 55% in size
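Quantitative HTS format with DMSO vehicle controls; 48 hr drug incubation at 37 C, then 40 min Hoechst staining and scanning imager measurement at 405 nm excitation.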
RORg inh: qHTS for inhibitors of ROR gamma transcriptional activity; Nuclear receptor ROR-gamma (Mus musculus), P51450; Drosophila S2 Gal4-RORgamma UAS-luciferase reporter, 20 h; Potency, µM (top dose mostly 53.6 µM), most hits filed as inhibitors; actives 5.4% (n = 310,000); also: nearly all actives have a fitted effect of over 60% in size
Target sequence (P51450 whole entry, looked up, the tested form may be a part): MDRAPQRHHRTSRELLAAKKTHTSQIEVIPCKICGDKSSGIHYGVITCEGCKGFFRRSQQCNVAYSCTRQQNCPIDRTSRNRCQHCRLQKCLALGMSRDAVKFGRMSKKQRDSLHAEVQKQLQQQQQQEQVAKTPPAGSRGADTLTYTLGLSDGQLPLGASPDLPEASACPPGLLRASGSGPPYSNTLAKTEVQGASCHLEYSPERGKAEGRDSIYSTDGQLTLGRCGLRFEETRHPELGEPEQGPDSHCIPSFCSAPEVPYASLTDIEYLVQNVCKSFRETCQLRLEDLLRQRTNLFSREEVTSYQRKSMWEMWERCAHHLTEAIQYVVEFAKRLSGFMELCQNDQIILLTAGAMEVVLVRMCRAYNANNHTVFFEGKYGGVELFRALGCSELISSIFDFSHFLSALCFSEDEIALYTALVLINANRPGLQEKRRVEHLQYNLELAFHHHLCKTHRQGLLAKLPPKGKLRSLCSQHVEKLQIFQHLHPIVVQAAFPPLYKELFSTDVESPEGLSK
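ROR gamma transcriptional activity was tracked as Gal4-UAS luciferase output in stably transfected Drosophila Schneider cells, with compound added 1 hr before 700 uM copper sulfate induction and a 20 hr ambient-temperature incubation.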
MCF10A rereplic: A quantitative high throughput screen for small molecules that induce DNA re-replication in MCF 10a normal breast cells; actives 2.9% (n = 350,000); Potency, µM (series often up to 46.1 µM), actives largely listed as activators; MCF 10A DNA re-replication, Hoechst nuclear intensity, 48 h; AID 624296, 2012; also: nearly all actives have a fitted effect of over 50% in size
Hits are given with their value; . = inactive; ? = inconclusive; / = no result shown; [ ] = dose if it differs, or a comment. Rows were chosen to be rich in hits. Some 10% of all compounds tested hit in one or more screens of this group. Calls follow the shape of the dose curve; as a rule, active = well fitted curve in the direction sought with a large enough effect; inconclusive = small, poorly fitted or top-dose-only effect, or another doubt; inactive = no such curve, though single readings can be large; an effect the other way counts as inactive or inconclusive.

SMILES	KB-V1 cytotox	Gal4-VP16 FLuc	KB-3-1 cytotox	SW480 rerep	RORg inh	MCF10A rereplic
O=C(CN1CCN(c2cccc(C(F)(F)F)c2)CC1)N(C1CC1)C1CCS(=O)(=O)C1 (centres undefined)	.	/	.	.	/	.
CN(C)CCNC(=O)C(c1ccccc1)c1ccccc1	.	.	.	.	.	.
C=C1c2ccccc2NC(=S)N1Cc1ccc2c(c1)OCO2	?	?	.	.	3.16µM	.
CCOC(=O)/C(=N/Nc1ccc(C)cc1)S(=O)(=O)c1ccc(Cl)cc1	16µM	.	.	.	?	?
Cn1cnc([N+](=O)[O-])c1NCc1ccccc1	.	.	.	.	.	.
COc1cccc(N2CCc3c(C)nc4ccc(Cl)cc4c32)c1	16.4µM	.	?	?	.	?
Cc1ccccc1NC(=S)N(Cc1ccccn1)Cc1ccccc1Cl	.	?	.	?	6.31µM	.
S=C(NCCN1CCOCC1)Nc1ccc(-c2nc3ccccc3[nH]2)cc1	.	.	?	.	.	1µM
O=C(COc1ccc(/C=N/NC(=O)c2ccccc2)cc1)Nc1ccc([N+](=O)[O-])cc1	.	.	.	.	.	.
COc1cc(C)c(C2NC(=O)c3ccccc3N2)cc1C (centres undefined)	?	/	2.59µM	7.31µM	/	7.31µM
S=C(NCCSCc1ccc(Cl)c(Cl)c1)Nc1ccccc1	.	/	.	?	/	26µM
Cc1ccccc1Nc1c(-c2ccccn2)nc2ccccn12	?	.	?	.	.	?
O=C1CC(c2ccc(F)cc2)Cc2nc(NCC3CCCO3)ncc21 (centres undefined)	20.6µM	.	.	.	?	.
Cc1ccc([N+](=O)[O-])cc1NC(=S)NC(=O)c1ccco1	.	.	.	.	.	?
Clc1ccc(-c2ccc(/C=N/Nc3nncc(-c4ccccc4)n3)o2)cc1	.	0.79µM	.	.	0.79µM	.
Cc1ccccc1S(=O)(=O)N1C[C@H]2CON(C)[C@H]2C[C@H]1c1cccc(Oc2ccccc2)c1	.	/	.	8.2µM	/	?
COc1cc(-c2nnc(SCC(=O)Nc3cccc(C#N)c3)o2)cc(OC)c1OC	.	/	.	/	/	/
O=C(CNC(=O)c1ccc(Br)o1)NCc1ccc(F)cc1	.	.	.	.	.	?
CCC1CCc2c(sc(NC(=O)C3c4ccccc4Oc4ccccc43)c2C(=O)OC)C1 (centres undefined)	.	/	.	/	/	/
COCCCNC(=O)CCCN1C(=O)CCn2nc(-c3cn(C)c4ccccc34)cc21	.	/	.	/	/	/
CCc1cc(=S)n2c([nH]c3ccccc32)c1C#N	5.8µM	.	?	?	?	?
Nc1cc2c3c(cccc3c1)C(=O)N(CCN1CCCC1)C2=O	23µM	.	?	15µM	.	?
CC1(C(=O)NS(=O)(=O)c2ccccc2OC(F)(F)F)CCN1C(=O)c1ccco1 (centres undefined)	.	/	.	/	/	/
CC1(C(=O)NCc2ccccc2)CN(S(C)(=O)=O)CC(=O)N1CCc1c[nH]c2ccccc12 (centres undefined)	.	/	.	/	/	/
Cc1oc2ccc(O)c(CN3CCN(C)CC3)c2c1C(=O)Nc1ccc(C(C)C)cc1	.	/	.	/	/	/
Cc1ccc(NC(=O)N2CCN(C)c3ncccc32)cc1C	.	/	.	/	/	/
COc1cccc(C(=O)/C=C/Nc2ccc(S(=O)(=O)Nc3cccc(C(C)=O)c3)cc2)c1	?	10µM	.	21µM	.	10µM
O=S(=O)(Nc1cccc(CCc2ccccn2)c1)c1cc(Cl)ccc1Cl	.	.	.	.	.	.
